Experimental data taken from the supplement of paper PMC8728848.
This excerpt belongs to a sample that is enriched for the strongest signals.

Tests used:
Assay in all cases: glycan array binding signal (z-score within array); higher = stronger binding
Conditions in all cases: glycan notation: IUPAC condensed, linker removed
[1] = biological target: Fuc(a1-2)Gal(b1-4)GlcNAc
Outline: (§1)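 Arrays were curated from the Consortium for Functional Glycomics database, 3228 in total, and kept only where the protein sequence was available. Binding is expressed as a within-array Z-score. This score was averaged across arrays of the same protein sequence at different concentrations or buffers and across linkers, and negative values can be read as non-binding.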

[2] = biological target: Fuc(a1-2)Gal(b1-4)GlcNAc(b1-2)[Fuc(a1-2)Gal(b1-4)GlcNAc(b1-4)]Man(a1-3)[Fuc(a1-2)Gal(b1-4)GlcNAc(b1-2)Man(a1-6)]Man(b1-4)GlcNAc(b1-4)GlcNAc
Outline: as §1

[3] = biological target: Fuc(a1-2)Gal(b1-4)[Fuc(a1-3)]GlcNAc
Outline: as §1

[4] = biological target: Fuc(a1-2)Gal6S(b1-3)GlcNAc
Outline: as §1

[5] = biological target: Fuc(a1-2)[Gal(a1-3)]Gal(b1-3)GlcNAc(b1-6)GalNAc
Outline: as §1

[6] = biological target: Fuc(a1-2)[Gal(a1-4)]Gal(b1-4)GlcNAc
Outline: as §1

[7] = biological target: Fuc(a1-2)[GalNAc(a1-3)]Gal(b1-3)GlcNAc(b1-3)GalNAc
Outline: as §1

[8] = biological target: Fuc(a1-3)GlcNAc
Outline: as §1

[9] = biological target: Gal(a1-3)Gal(b1-4)GlcNAc
Outline: as §1

[10] = biological target: Gal(a1-3)[Gal(a1-4)]Gal(b1-4)GlcNAc
Outline: as §1

[11] = biological target: Gal(b1-2)Gal
Outline: as §1

[12] = biological target: Gal(b1-3)GlcNAc(b1-3)Gal(b1-4)GlcNAc(b1-6)[Gal(b1-3)GlcNAc(b1-3)]Gal(b1-4)Glc
Outline: as §1

[13] = biological target: Gal(b1-4)GlcNAc(b1-2)Man(a1-3)Man(b1-4)GlcNAc(b1-4)GlcNAc
Outline: as §1

[14] = biological target: Gal(b1-4)GlcNAc(b1-2)[Gal(b1-4)GlcNAc(b1-4)]Man(a1-3)[GlcNAc(b1-4)][Gal(b1-4)GlcNAc(b1-2)[Gal(b1-4)GlcNAc(b1-6)]Man(a1-6)]Man(b1-4)GlcNAc(b1-4)GlcNAc
Outline: as §1

[15] = biological target: Gal(b1-4)GlcNAc(b1-3)Gal(b1-4)GlcNAc(b1-2)Man(a1-3)[Gal(b1-4)GlcNAc(b1-3)Gal(b1-4)GlcNAc(b1-2)Man(a1-6)]Man(b1-4)GlcNAc(b1-4)GlcNAc
Outline: as §1

[16] = biological target: Gal(b1-4)GlcNAc(b1-3)Gal(b1-4)GlcNAc(b1-3)GalNAc
Outline: as §1

[17] = biological target: Gal(b1-4)GlcNAc(b1-3)Gal(b1-4)GlcNAc(b1-3)[Gal(b1-4)GlcNAc(b1-3)Gal(b1-4)GlcNAc(b1-6)]GalNAc
Outline: as §1

[18] = biological target: Gal(b1-6)Gal
Outline: as §1

[19] = biological target: Gal3S(b1-4)Glc
Outline: as §1

[20] = biological target: Gal3S(b1-4)GlcNAc
Outline: as §1

[21] = biological target: Gal3S(b1-4)[Fuc(a1-3)]Glc6S
Outline: as §1

[22] = biological target: Gal3S4S(b1-4)GlcNAc
Outline: as §1

[23] = biological target: Gal6S(b1-4)GlcNAc
Outline: as §1

[24] = biological target: GalNAc(b1-3)Gal(a1-6)Gal(b1-4)Glc
Outline: as §1

[25] = biological target: GalNAc(b1-4)GlcNAc(b1-2)Man
Outline: as §1

[26] = biological target: Glc(a1-4)Glc(a1-4)Glc(a1-4)Glc
Outline: as §1

[27] = biological target: GlcNAc(a1-4)Gal(b1-4)GlcNAc(b1-3)Gal(b1-4)[Fuc(a1-3)]GlcNAc(b1-3)Gal(b1-4)[Fuc(a1-3)]GlcNAc
Outline: as §1

[28] = biological target: GlcNAc(b1-3)Gal(b1-4)GlcNAc(b1-2)[GlcNAc(b1-3)Gal(b1-4)GlcNAc(b1-6)]Man(a1-6)[GlcNAc(b1-3)Gal(b1-4)GlcNAc(b1-2)Man(a1-3)]Man(b1-4)GlcNAc(b1-4)GlcNAc
Outline: as §1

[29] = biological target: GlcNAc(b1-3)Gal(b1-4)GlcNAc(b1-3)Gal(b1-4)GlcNAc(b1-2)Man(a1-3)[GlcNAc(b1-3)Gal(b1-4)GlcNAc(b1-3)Gal(b1-4)GlcNAc(b1-2)Man(a1-6)]Man(b1-4)GlcNAc(b1-4)GlcNAc
Outline: as §1

[30] = biological target: GlcNAc(b1-3)Gal(b1-4)GlcNAc(b1-3)[GlcNAc(b1-3)Gal(b1-4)GlcNAc(b1-3)]GalNAc
Outline: as §1

[31] = biological target: GlcNAc(b1-4)GlcNAc(b1-4)GlcNAc(b1-4)GlcNAc(b1-4)GlcNAc
Outline: as §1

[32] = biological target: Kdn(a2-6)Gal(b1-4)GlcNAc
Outline: as §1

[33] = biological target: Man(a1-2)Man(a1-3)[Man(a1-6)]Man(a1-6)[Man(a1-2)Man(a1-3)]Man(b1-4)GlcNAc(b1-4)GlcNAc
Outline: as §1

[34] = biological target: Man(a1-3)[Man(a1-6)]Man(a1-6)[Man(a1-3)]Man
Outline: as §1

[35] = biological target: Neu5Ac(a2-3)Gal(b1-3)GalNAc(b1-4)[Neu5Ac(a2-3)]Gal(b1-4)Glc
Outline: as §1

[36] = biological target: Neu5Ac(a2-3)Gal(b1-3)GlcNAc(b1-2)Man
Outline: as §1

[37] = biological target: Neu5Ac(a2-3)Gal(b1-4)GlcNAc(b1-2)Man
Outline: as §1

[38] = biological target: Neu5Ac(a2-3)Gal(b1-4)GlcNAc(b1-2)Man(a1-3)[Neu5Ac(a2-3)Gal(b1-4)GlcNAc(b1-2)Man(a1-6)]Man(b1-4)GlcNAc(b1-4)[Fuc(a1-6)]GlcNAc
Outline: as §1

[39] = biological target: Neu5Ac(a2-3)Gal(b1-4)GlcNAc(b1-2)[Neu5Ac(a2-3)Gal(b1-4)GlcNAc(b1-4)]Man(a1-3)[GlcNAc(b1-4)][Neu5Ac(a2-3)Gal(b1-4)GlcNAc(b1-2)[Neu5Ac(a2-3)Gal(b1-4)GlcNAc(b1-6)]Man(a1-6)]Man(b1-4)GlcNAc(b1-4)GlcNAc
Outline: as §1

[40] = biological target: Neu5Ac(a2-3)Gal(b1-4)GlcNAc(b1-3)Gal(b1-4)GlcNAc(b1-3)Gal(b1-4)GlcNAc(b1-2)Man(a1-3)[Neu5Ac(a2-3)Gal(b1-4)GlcNAc(b1-3)Gal(b1-4)GlcNAc(b1-3)Gal(b1-4)GlcNAc(b1-2)Man(a1-6)]GalNAc
Outline: as §1

[41] = biological target: Neu5Ac(a2-3)Gal(b1-4)GlcNAc(b1-3)Gal(b1-4)GlcNAc(b1-3)[Neu5Ac(a2-3)Gal(b1-4)GlcNAc(b1-3)Gal(b1-4)GlcNAc(b1-6)]GalNAc
Outline: as §1

[42] = biological target: Neu5Ac(a2-3)Gal(b1-4)[Fuc(a1-3)]GlcNAc(b1-2)Man
Outline: as §1

[43] = biological target: Neu5Ac(a2-3)Gal(b1-4)[Fuc(a1-3)]GlcNAc(b1-3)GalNAc
Outline: as §1

[44] = biological target: Neu5Ac(a2-3)[GalNAc(b1-4)]Gal(b1-4)Glc
Outline: as §1

[45] = biological target: Neu5Ac(a2-6)Gal
Outline: as §1

[46] = biological target: Neu5Ac(a2-6)Gal(b1-4)GlcNAc(b1-2)Man
Outline: as §1

[47] = biological target: Neu5Ac(a2-6)Gal(b1-4)GlcNAc(b1-2)Man(a1-3)Man(b1-4)GlcNAc(b1-4)GlcNAc
Outline: as §1

[48] = biological target: Neu5Ac(a2-6)Gal(b1-4)GlcNAc(b1-2)Man(a1-6)[GlcNAc(b1-2)Man(a1-3)]Man(b1-4)GlcNAc(b1-4)GlcNAc
Outline: as §1

[49] = biological target: Neu5Ac(a2-6)Gal(b1-4)GlcNAc(b1-3)Gal(b1-3)GlcNAc
Outline: as §1

[50] = biological target: Neu5Ac(a2-6)Gal(b1-4)GlcNAc(b1-3)Gal(b1-4)GlcNAc(b1-3)Gal(b1-4)GlcNAc(b1-2)Man(a1-3)[Neu5Ac(a2-6)Gal(b1-4)GlcNAc(b1-3)Gal(b1-4)GlcNAc(b1-3)Gal(b1-4)GlcNAc(b1-2)Man(a1-6)]GalNAc
Outline: as §1

[51] = biological target: Neu5Ac(a2-6)Gal(b1-4)GlcNAc(b1-3)Gal(b1-4)GlcNAc(b1-3)[Neu5Ac(a2-6)Gal(b1-4)GlcNAc(b1-3)Gal(b1-4)GlcNAc(b1-6)]GalNAc
Outline: as §1

[52] = biological target: Neu5Ac(a2-8)Neu5Ac
Outline: as §1

[53] = biological target: Neu5Ac(a2-8)Neu5Ac(a2-3)[GalNAc(b1-4)]Gal(b1-4)Glc
Outline: as §1

[54] = biological target: Neu5Ac9Ac(a2-3)Gal(b1-4)GlcNAc
Outline: as §1

[55] = biological target: Neu5Gc(a2-6)GalNAc
Outline: as §1

[56] = biological target: Neu5Gc(b2-6)Gal(b1-4)GlcNAc
Outline: as §1

B1: HA-00510 (Pseudomonas aeruginosa), Q02V39_PSEAB (protein)
chain: GVPIVNIATPNGAGLSNNHFRDYNVGANGLILNNATGKTQGTQLGGIILGNPNLKGQAAQVILNQVTGGNRSTLAGYTEVAGQSARVIVANPHGITCQGCGFINTPRATLTTGKPIMDGQRLERFQVDGGDIVVEGAELNVGNLEQFDLITRSAKLNAKLYAKNLNIVTGRNDVQADSLQATPRAADGSEKPQLAIDSSALGGMYAGAIRLVGTEQGVGVKLAGDMAASGGDIRIDASGKLSLAQASSQGDLKIAAQAVELNGKTYAGGSAEIRSAEELVNRQS
glycan array binding signal (z-score) [1]: 0.548
glycan array binding signal (z-score) [2]: 1.8
glycan array binding signal (z-score) [3]: -0.457
glycan array binding signal (z-score) [4]: -1.39
glycan array binding signal (z-score) [5]: -0.268
glycan array binding signal (z-score) [6]: 0.219
glycan array binding signal (z-score) [7]: 2.45
glycan array binding signal (z-score) [8]: 0.219
glycan array binding signal (z-score) [9]: 0.209
glycan array binding signal (z-score) [10]: 0.326
glycan array binding signal (z-score) [11]: -0.657
glycan array binding signal (z-score) [12]: 0.121
glycan array binding signal (z-score) [13]: -0.221
glycan array binding signal (z-score) [14]: 0.347
glycan array binding signal (z-score) [15]: 6.41
glycan array binding signal (z-score) [16]: 3.26
glycan array binding signal (z-score) [17]: 3.88
glycan array binding signal (z-score) [18]: -0.435
glycan array binding signal (z-score) [19]: 0.114
glycan array binding signal (z-score) [20]: -0.217
glycan array binding signal (z-score) [21]: 0.258
glycan array binding signal (z-score) [22]: -0.526
glycan array binding signal (z-score) [23]: -0.516
glycan array binding signal (z-score) [24]: -0.551
glycan array binding signal (z-score) [25]: -1.01
glycan array binding signal (z-score) [26]: 0.18
glycan array binding signal (z-score) [27]: 0.682
glycan array binding signal (z-score) [28]: 0.061
glycan array binding signal (z-score) [29]: 4.3
glycan array binding signal (z-score) [30]: -0.255
glycan array binding signal (z-score) [31]: 0.345
glycan array binding signal (z-score) [32]: -0.045
glycan array binding signal (z-score) [33]: -0.534
glycan array binding signal (z-score) [34]: -0.502
glycan array binding signal (z-score) [35]: 0.112
glycan array binding signal (z-score) [36]: -0.852
glycan array binding signal (z-score) [37]: 1.18
glycan array binding signal (z-score) [38]: 0.601
glycan array binding signal (z-score) [39]: 0.048
glycan array binding signal (z-score) [40]: 3.77
glycan array binding signal (z-score) [41]: -0.447
glycan array binding signal (z-score) [42]: -1.16
glycan array binding signal (z-score) [43]: 2.86
glycan array binding signal (z-score) [44]: -0.269
glycan array binding signal (z-score) [45]: 0.437
glycan array binding signal (z-score) [46]: 2.52
glycan array binding signal (z-score) [47]: -0.14
glycan array binding signal (z-score) [48]: -0.425
glycan array binding signal (z-score) [49]: 2.34
glycan array binding signal (z-score) [50]: 3.69
glycan array binding signal (z-score) [51]: 2.75
glycan array binding signal (z-score) [52]: 0.611
glycan array binding signal (z-score) [53]: -0.094
glycan array binding signal (z-score) [54]: 0.419
glycan array binding signal (z-score) [55]: -0.059
glycan array binding signal (z-score) [56]: -0.019
